Consider 26 sequences from paper PMC5700166.

This assay has as its target T1, GST-Nv-NF-kB (Ser allele) (Nematostella vectensis, UniProt A7UNT2 2-411).
T1 sequence: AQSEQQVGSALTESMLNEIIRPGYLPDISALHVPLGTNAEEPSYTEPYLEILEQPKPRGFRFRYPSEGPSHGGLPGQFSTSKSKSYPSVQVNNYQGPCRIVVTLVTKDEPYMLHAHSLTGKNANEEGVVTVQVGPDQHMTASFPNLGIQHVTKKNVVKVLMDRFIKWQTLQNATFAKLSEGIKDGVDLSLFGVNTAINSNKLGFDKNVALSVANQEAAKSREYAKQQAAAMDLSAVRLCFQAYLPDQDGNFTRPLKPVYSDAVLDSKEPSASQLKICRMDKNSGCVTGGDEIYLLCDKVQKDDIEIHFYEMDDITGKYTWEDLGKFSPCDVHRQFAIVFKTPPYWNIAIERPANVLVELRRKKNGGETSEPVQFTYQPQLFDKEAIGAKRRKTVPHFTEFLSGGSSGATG
The experiment in a line: protein-binding microarray (PBM); PBM: ~300 nM protein, 6 mM HEPES pH 7.8, 80 mM KCl, 0.5 mM EDTA, 0.5 mM EGTA, 6% glycerol, 35 ng/ul poly-dIdC, 1% milk, 1 h, room temperature; Ap Aiptasia and Nv Nematostella (sea anemones) / Co Capsaspora / Aq Amphimedon (sponge) / Dm Drosophila / Hu human; RHD is the Rel homology domain; high values mean tight binding. The note with it: dsDNA, one strand shown.
As for “CCGATTAACATCAGGCATCCCCCTGATGTTAATCGGGTCTTGATTCGCTTGACGCTGCTG”, the binding signal amounted to 4.92 z-score.
The same measure for “CCGATTAACATCAAAAAGCCCCGTGATGTTAATCGGGTCTTGATTCGCTTGACGCTGCTG”: 6.26 z-score; for “CCGATTAACATCAGGGGGGTTACTGATGTTAATCGGGTCTTGATTCGCTTGACGCTGCTG”: 4.18 z-score; for “CCGATTAACATCAGGCATTCCCATGATGTTAATCGGGTCTTGATTCGCTTGACGCTGCTG”: 1.11 z-score.
“CCGATTAACATCACCCCCCCCCCTGATGTTAATCGGGTCTTGATTCGCTTGACGCTGCTG”: the binding signal came to 5.24 z-score.
To “CCGATTAACATCAGGGGACTTCATGATGTTAATCGGGTCTTGATTCGCTTGACGCTGCTG” belongs 6.12 z-score; to “CCGATTAACATCAAAAAATCCCTTGATGTTAATCGGGTCTTGATTCGCTTGACGCTGCTG”, 5.87 z-score; to “CCGATTAACATCAGGATGTCCCCTGATGTTAATCGGGTCTTGATTCGCTTGACGCTGCTG”, 4.5 z-score.
The same measure for “CCGATTAACATCACAGAAACCCCTGATGTTAATCGGGTCTTGATTCGCTTGACGCTGCTG”: 4.97 z-score; for “CCGATTAACATCAATCCCCCCCCTGATGTTAATCGGGTCTTGATTCGCTTGACGCTGCTG”: 6.45 z-score.
As for “CCGATTAACATCAGATAAACCCCTGATGTTAATCGGGTCTTGATTCGCTTGACGCTGCTG”, the binding signal was 3.09 z-score.
To “CCGATTAACATCAGGGTAATTTATGATGTTAATCGGGTCTTGATTCGCTTGACGCTGCTG” belongs 6 z-score; to “CCGATTAACATCAAGGAACCCCCTGATGTTAATCGGGTCTTGATTCGCTTGACGCTGCTG”, 6.23 z-score; to “CCGATTAACATCAGTGTCCCGTTTGATGTTAATCGGGTCTTGATTCGCTTGACGCTGCTG”, 1.48 z-score.
To “CCGATTAACATCAGAATACCCCCTGATGTTAATCGGGTCTTGATTCGCTTGACGCTGCTG” belongs 6.16 z-score.
In the case of “CCGATTAACATCAGGGGGTATTATGATGTTAATCGGGTCTTGATTCGCTTGACGCTGCTG”, the binding signal was found to be 6.38 z-score.
The same measure for “CCGATTAACATCAAGGGAATTCCTGATGTTAATCGGGTCTTGATTCGCTTGACGCTGCTG”: 6.53 z-score; for “CCGATTAACATCAAAAAAACACCTGATGTTAATCGGGTCTTGATTCGCTTGACGCTGCTG”: 5.3 z-score.
To “CCGATTAACATCAAAATGCCCCCTGATGTTAATCGGGTCTTGATTCGCTTGACGCTGCTG” belongs 4.81 z-score; to “CCGATTAACATCAAAATACCCCTTGATGTTAATCGGGTCTTGATTCGCTTGACGCTGCTG”, 6.34 z-score; to “CCGATTAACATCAAAAAAACCCTTGATGTTAATCGGGTCTTGATTCGCTTGACGCTGCTG”, 5.27 z-score.
To “CCGATTAACATCAGAAAATCACCTGATGTTAATCGGGTCTTGATTCGCTTGACGCTGCTG” belongs 4.87 z-score; to “CCGATTAACATCAGGGGGGATACTGATGTTAATCGGGTCTTGATTCGCTTGACGCTGCTG”, 4.8 z-score.
“CCGATTAACATCAATAAAATCCCTGATGTTAATCGGGTCTTGATTCGCTTGACGCTGCTG” came in with a binding signal of 4.09 z-score.
The same measure for “CCGATTAACATCAAGCCCCCCCCTGATGTTAATCGGGTCTTGATTCGCTTGACGCTGCTG”: 4.25 z-score; for “CCGATTAACATCATTTTACCTTGTGATGTTAATCGGGTCTTGATTCGCTTGACGCTGCTG”: 3.39 z-score.
